# Assay outcomes from PubChem BioAssay.
# SMN2 splice enh – qHTS Assay for Enhancers of SMN2 Splice Variant Expression | HEK293 SMN2-luciferase splicing reporter, luminescence, 30-36 h | Potency, µM (doses to about 46.1 µM), for inactives: at the highest dose activity change, positive = activation, usual class: activators | 2.8% of 210,000 active | AID 1458, 2008; note: % of control where 0% means no effect; nearly all actives have a fitted effect of over 55% in size
#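 HEK293 cells carry an SMN2 minigene-luciferase reporter in which exon 7 inclusion puts luciferase in frame. Cells were seeded at 2000 cells/well, attached for 10-12 hours, then exposed to compounds for 30-36 hours at 37C before ONE-Glo luminescence.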
# Rab9 promoter act – qHTS Assay for Rab9 Promoter Activators; Huh7 Rab9 promoter-luciferase reporter, luminescence, 24 h; Potency, µM (doses to about 9.22 µM), for the others: top-dose activation, negative = inhibition, most hits filed as activators; 2.8% of 320,000 active; AID 485297, 2010; note: % of control where 0% means no effect; nearly all actives have a fitted effect of over 60% in size
#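 Measured in stably transfected Huh7 cells bearing a Rab9 promoter–luciferase construct: 24 h compound treatment at 37 °C, followed by luminescence detection.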
# KinaseGlo FLuc – Counterscreen for Luciferase (Kinase-Glo TM) Inhibition; Kinase-Glo luciferase, ATP luminescence, 8 min; Potency, µM (doses to about 38.3 µM), inactives show at the top dose activity change, negative = inhibition, hits mostly inhibitors; AID 1379, 2008; 0.28% of 200,000 active; Luciferin 4-monooxygenase (Photuris pensylvanica), Q27757; note: % is set by controls: 0 for no effect and ±100 for the full control effect; nearly all actives have a fitted effect of over 60% in size
#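 Light output from Kinase-Glo luciferase with luciferin and 10 uM ATP in 50 mM imidazole pH 7.2, KCl, MgCl2, Tween 20, BSA; compound pin-delivered, 8-min ambient incubation, then luminescence read.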
# NPC1 prom act – qHTS Assay for NPC1 Promoter Activators | Huh7 NPC1 promoter luciferase reporter, 24 h | Potency, µM (top dose mostly 9.22 µM), for the others: top-dose activation, most hits filed as activators | 2.4% of 320,000 active; note: % of control where 0% means no effect; nearly all actives have a fitted effect of over 60% in size
#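 Stably transfected Huh7 (NPC1 promoter→luciferase), 1500 cells/well in Opti-MEM + 10% FBS, 2 h settle, then compound 24 h at 37 °C. Luminescence after 10 min with Amplite reagent.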
# ELG1 genotoxic – qHTS screen for small molecules that induce genotoxicity in human embryonic kidney (HEK293T) cells expressing luciferase-tagged ELG1. HEK293T ELG1-luciferase reporter, luminescence, 16 h. Potency, µM (highest dose often 46 µM), inactives show top-dose activity change, positive = activation, hits mostly activators. 1.3% of 330,000 active. AID 504466, 2011; note: % of control where 0% means no effect; nearly all actives have a fitted effect of over 60% in size
#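 DMSO vehicle served as control against compound-treated ELG1-luciferase HEK293T cells; exposure lasted 16 hr at 37 °C and 5% CO2, followed by ONE-Glo luminescence detection after 30 min.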
# FLuc counter – qHTS profiling assay for firefly luciferase inhibitor/activator using purifed enzyme and Km concentrations of substrates (counterscreen for miR-21 project); purified FLuc, Km substrates, luminescence inhibition; Potency, µM (highest dose often 57.5 µM), for inactives: at the highest dose activity change, negative = inhibition, most hits filed as inhibitors; 6.9% of 360,000 active; Luciferin 4-monooxygenase (Photinus pyralis), P08659;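 note: plate controls were vehicle for no effect and reference inhibitor for full effect; nearly all actives have a fitted effect of over 55% in size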
# Target sequence (P08659 whole entry, looked up): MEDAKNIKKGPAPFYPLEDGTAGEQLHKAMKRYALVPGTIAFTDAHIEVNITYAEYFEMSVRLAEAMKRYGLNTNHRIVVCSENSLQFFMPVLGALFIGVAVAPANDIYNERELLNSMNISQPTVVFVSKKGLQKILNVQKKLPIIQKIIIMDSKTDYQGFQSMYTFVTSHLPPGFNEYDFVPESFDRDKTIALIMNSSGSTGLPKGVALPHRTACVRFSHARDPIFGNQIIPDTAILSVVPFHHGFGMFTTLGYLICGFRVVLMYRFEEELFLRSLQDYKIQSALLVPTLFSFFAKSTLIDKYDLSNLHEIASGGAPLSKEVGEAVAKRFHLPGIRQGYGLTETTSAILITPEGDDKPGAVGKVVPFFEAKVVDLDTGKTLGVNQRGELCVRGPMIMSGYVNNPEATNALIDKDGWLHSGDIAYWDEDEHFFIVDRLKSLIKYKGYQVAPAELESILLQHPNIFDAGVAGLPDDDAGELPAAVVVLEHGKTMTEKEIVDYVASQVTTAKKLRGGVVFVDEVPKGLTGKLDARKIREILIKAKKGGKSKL
#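 Purified P. pyralis luciferase (10nM final) with 10uM D-luciferin and 10uM ATP (Km levels) in 50mM Tris acetate pH 7.5, 10mM Mg acetate, 0.01% Tween-20, 0.05% BSA; qHTS 6-point titration, ~60 µM downward; luminescence read.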
# * marks the source's active call; other numbers are inactive results; u = inconclusive; x = no result shown; [ ] = another dose, or the depositor's remark. Compounds with a hit are over-represented: about 7.5% of the library has one in this group of screens. Calls come from the whole dose curve; as a rule, active = well fitted curve in the direction sought with a large enough effect; inconclusive = small, poorly fitted or top-dose-only effect, or another doubt; inactive = no such curve, though single readings can be large; an effect the other way counts as inactive or inconclusive. Potency is the fitted concentration of half-maximal effect.
SMILES,SMN2 splice enh,Rab9 promoter act,KinaseGlo FLuc,NPC1 prom act,ELG1 genotoxic,FLuc counter
Cc1ccc(/C=N/n2cnc3sc(C)c(C)c3c2=O)o1,28%,u,4%,8%,11%,u
N#CC1(c2ccc(NC(=O)c3ccccc3)cc2)CCCC1,14µM*,0.4µM*,u,0.28µM*,u,1.3µM*
c1ccc(C2=NN[C@@H]3c4ccccc4-c4ccccc4N3C2)cc1,-13%[9.22 µM],x,-9%[7.66 µM],x,x,x
COc1cccc(NC(=O)C(=S)NC2CCCCC2)c1,3.5µM*,0.79µM*,-20%,2µM*,u,2.4µM*
O=C(Nc1ccc2oc(-c3ccccc3F)nc2c1)c1ccc2c(c1)OCCO2,-39%,21%,-10%,14%,-16%,6.7µM*
COc1ccc2oc(=O)c(C(=O)Nc3cccc(C(=O)O)c3)cc2c1,0.79µM*,x,x,x,x,-101%
O=C1NC(c2ccccc2Cl)Nc2ccccc21 (configuration not stated),u,-7%,-1%,-15%,1%,2%
Cc1ccc(N(CC(=O)Nc2cccc(Cl)c2C)S(C)(=O)=O)cc1,x,5%,x,1%,-4%,4%
CC(=O)c1ccc(NC(=O)CN2C(=O)CCc3cc(S(=O)(=O)N4CCC(C)CC4)ccc32)cc1,x,x,x,x,x,0%
COc1ccc(NC(=O)C2CCCN2C(=O)NC2CCCCC2)cc1 (configuration not stated),x,-4%,x,0%,0%,2%
CC(=O)Nc1ccc2c(c1)ncn2C,-31%,-3%,-3%,-1%,6%,5%
CCOc1ccc2ccccc2c1/C=N/NC(=O)c1ccncc1,x,0%,x,0%,10%,13µM*
CC(C)(C)C(=O)Nc1ccc(-c2csnn2)cc1,x,2.8µM*,x,u,u,24µM*
CCc1cc2c(=O)n(CC(=O)NC3CCCCC3)cnc2s1,x,9%,x,-1%,2%,-1%
COc1cc(NC(=O)c2cc(OC)c(OC)c(OC)c2)c(OC)cc1NC(=O)CN1CCCCC1,8%,-1%,0%,-2%,1%,13µM*
COc1ccc(/C=C2/SC(=S)N(CCC(=O)N3CCN(C)CC3)C2=O)cc1,x,4%,x,-5%,-9%,u
CN(C)c1ccc(C(=O)/C=C/c2ccccc2)cc1,22µM*,3.2µM*,-4%,4µM*,u,1.2µM*
Cc1nc2c(s1)sc1ccccc12,-6%,7%,0%,12%,13%,24µM*
COc1ccccc1N(C)S(=O)(=O)c1ccc(C)c(C(=O)NC(C)c2ccccn2)c1 (configuration not stated),x,-3%,x,-1%,-2%,3%
Cc1ccccc1OCCOC(=O)c1cc(S(=O)(=O)N2CCCCC2)ccc1N1CCOCC1,x,-16%,x,-13%,-8%,2%
N=C1S/C(=C\c2cn[nH]c2-c2ccc(F)cc2)C(=O)N1c1ccccc1F,13µM*,4µM*,-3%,3.2µM*,10%,u
Cc1ccnc(N=Cc2nc(-c3ccccc3Br)oc2O)c1,58%,u,-7%,22%,12%,5.4µM*
CC1CCN(C(=S)Nc2ccc(SC(F)F)cc2)CC1,22µM*,27%,-1%,u,9%,1.1µM*
O=C1Cc2ccccc2C(=O)N1c1ccccc1,x,-5%,x,-4%,5%,1%
O=C(Nc1ccccc1Cl)c1ccccc1Cl,-15%,0%,0%,0%,11%,-16%
CC(C)(C)c1ccc(C(=O)O/N=C(\N)c2ccccn2)cc1,x,-24%,x,-25%,-5%,0.24µM*
COc1ccc(NC(=O)Cn2c(SCc3ccc(C)cc3)nc3cccnc32)cc1OC,x,x,x,x,x,0.6µM*
